Compounds with a hit are over-represented: about 3.6% of the library has one in this group of screens.
TRHR ag: qHTS for Small Molecule Agonists and Allosteric Enhancers of Human TRH Receptor: Primary Screen for Agonists; 360,000 tested, 0.18% active; TRHR cells, calcium flux fluo-8, FDSS agonist mode; Thyrotropin-releasing hormone receptor (Homo sapiens), P34981; AID 493084, 2011; activation, % at 2 µM; further: 0% is about no effect
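TRHR-expressing cells, plated overnight in medium with 10% serum, were loaded with fluo-8 calcium dye at room temperature. After a 10 s baseline, library compound was pin-added and calcium release was recorded kinetically (ex 480/em 530) as agonist response.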
LDHA block: qHTS assay for inhibitors of human lactate dehydrogenase | L-lactate dehydrogenase A chain (Homo sapiens), P00338 | purified LDHA, NADH/diaphorase-resazurin fluorescence; stronger effect = lower value | activity change, % (values are at about 110 or 230 µM) | 480,000 tested, 0.15% active | AID 1347041, 2019; in the data active means activity change below about -30%;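 further: plate controls were DMSO wells for no effect and wells without enzyme for full effect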
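Remaining NADH was detected by diaphorase (0.133 mg/mL) converting 37 µM resazurin to fluorescent resorufin, read at 0 and 20 minutes. The preceding 5-minute room-temperature reaction used 2 nM LDHA, 0.2 mM sodium pyruvate and 0.06 mM NADH at pH 7.4.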
D1 PAM: Potentiators of Human D1 Dopamine Receptor: qHTS; 360,000 tested, 0.036% active; HEK293 TREx D1 cells, calcium flux, dopamine EC20 potentiation; potentiation, % at 10 µM; in the data active means potentiation above about 30%; further: 0% is about no effect
Target sequence (P21728 whole entry, looked up): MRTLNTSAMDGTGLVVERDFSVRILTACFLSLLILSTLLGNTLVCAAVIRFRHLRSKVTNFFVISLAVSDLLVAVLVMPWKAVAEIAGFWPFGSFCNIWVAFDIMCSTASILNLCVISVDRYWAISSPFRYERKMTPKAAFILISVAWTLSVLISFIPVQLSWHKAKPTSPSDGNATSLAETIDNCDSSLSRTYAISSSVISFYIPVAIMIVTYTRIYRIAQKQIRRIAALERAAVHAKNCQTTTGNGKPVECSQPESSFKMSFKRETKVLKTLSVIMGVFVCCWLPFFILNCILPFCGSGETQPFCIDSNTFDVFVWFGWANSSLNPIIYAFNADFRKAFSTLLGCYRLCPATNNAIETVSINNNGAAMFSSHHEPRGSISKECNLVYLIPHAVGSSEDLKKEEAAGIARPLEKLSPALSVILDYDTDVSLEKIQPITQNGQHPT
TRHR enhancer: qHTS for Small Molecule Agonists and Allosteric Enhancers of Human TRH Receptor: Primary Screen for Enhancers. Thyrotropin-releasing hormone receptor (Homo sapiens), P34981. TRHR cells, fluo-8 calcium fluorescence, EC20 TRH enhancement. enhancement, % at 2 µM. 360,000 tested, 0.66% active; in the data active means enhancement above about 30%; further: 0% is about no effect
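Enhancer read-out: after compound pinning and an initial kinetic agonist-mode read, an EC20 of TRH (10 nM final) was injected and fluo-8 calcium signal (Ex 480/Em 530) followed at 1 s/cycle for 100 cycles in TRHR-expressing cells.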
D1 antagonist: Antagonist of Human D 1 Dopamine Receptor: qHTS; HEK293 TREx D1 cells, calcium flux, dopamine EC80; stronger effect = lower value; 360,000 tested, 3.2% active; activity change, negative = inhibition, % at 10 µM; in the data active means activity change below about -30%; further: on the % scale 0 is the no-effect control and ±100 the full control effect
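After overnight tetracycline induction at 30 C, force-coupled D1 HEK293 cells took up a no-wash calcium dye at room temperature. Compounds were added and monitored 180 s, and the response to EC80 dopamine was then recorded.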
D1 ag: Allosteric Agonists of the Human D1 Dopamine Receptor: qHTS; AID 504660, 2011; 360,000 tested, 1% active; D(1A) dopamine receptor (Homo sapiens), P21728; HEK293 T-REx D1 cells, calcium flux, agonist mode; activation, % at 2 µM; further: 0% is about no effect
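Inducible HEK293 T-REx D1 cells, force-coupled to calcium signalling, were plated at 4000 cells/well with tetracycline and held overnight at 30 C. After no-wash calcium dye loading, compound-evoked calcium rise over 180 s flagged agonists.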
An asterisk follows results filed as active; ? = inconclusive; . = no result shown. Unless noted, no stated cut-off is given here; in the data, active means activation above about 30%; inactive means the rest.

SMILES | TRHR ag | LDHA block | D1 PAM | TRHR enhancer | D1 antagonist | D1 ag
O=[N+]([O-])c1cccc2ncc(Cl)cc12 | . | -1.2 | . | . | . | .
CC1CCN(C(=O)CSc2nnc(CNC(=O)c3ccc(S(=O)(=O)N(C)C)cc3)o2)CC1 | -0.2 | -6.5 | -5.9 | 1.8 | -45.3* | 0.0
O=C(CCNC(=O)c1ccco1)Nc1ccccc1OC(F)F | 0.6 | -6.0 | . | -6.7 | 3.4 | 3.3
COc1ccc(NC(=O)c2sc3nc(-c4ccc(OC)cc4)cc(C(F)(F)F)c3c2N)cc1 | 4.5 | 1.8 | -1.4 | 9.4 | -9.3 | 11.1
CCOc1ccccc1NC(=O)COC(=O)/C=C/c1ccc(OC)c(OC)c1 | -0.1 | -14.4 | -4.5 | 3.4 | -38.2* | 6.2
CCOc1cc(C(c2c(C)[nH]c3ccccc23)c2c(C)[nH]c3ccccc23)ccc1O | . | 18.3 | . | . | . | .
COc1ccccc1NS(=O)(=O)c1cc(NC(C)=O)ccc1N1CCCCC1 | 1.6 | 0.2 | 6.5 | -1.9 | 11.3 | 3.8
COc1ccc(NC(=O)c2ccc(-c3ccc(-c4noc(C)n4)cc3C)cc2)cc1N1CCN(C)CC1 | -0.1 | -19.0 | -5.4 | 1.4 | -57.5* | 13.8
COCCNC(=O)C1CC2Cn3c(nc4cc(C)c(C)cc43)C2N1C (stereo not given) | -0.2 | -0.8 | -8.8 | -10.5 | -77.7* | 0.8
CCn1c(SC(C(=O)N2CCCC2)c2ccccc2)nnc1-c1ccccc1OC (stereo not given) | . | -14.5 | . | . | . | .
COc1ccc(/C=C2\SC(=O)N(CCCC(=O)Nc3ccc(C(=O)O)cc3)C2=O)cc1OC | -1.4 | 3.6 | -0.4 | 8.2 | 3.8 | 0.2
O=C(Nc1ccc(CC23CC4CC(CC(C4)C2)C3)cc1)c1ccc(F)cc1 | . | 2.0 | . | . | . | .
COc1ccccc1N1CCN(c2ccc(N3C(=O)CCC3=O)cc2[N+](=O)[O-])CC1 | 1.2 | -6.2 | -5.8 | -0.3 | -44.3* | 14.3
CNS(=O)(=O)c1cccc(C(=O)OCC(=O)c2cc(C)n(-c3ccc4c(c3)OCO4)c2C)c1 | 0.3 | 3.5 | -11.1 | -15.9 | -38.5* | 2.6
Cc1ccc(-c2cc3c(SCC(=O)N4CCN(c5ccc(F)cc5)CC4)nccn3n2)cc1 | . | 3.9 | . | . | . | .
COc1ccc(Cl)cc1NC(=O)[C@@]1(CC(=O)O)CC(/C=C/c2ccccc2)=NO1 | 0.9 | -4.2 | 3.6 | -4.9 | -34.7* | 4.4
CCOC(=O)c1sc(=S)n(C)c1N | -0.5 | -4.0 | -7.0 | 0.6 | -33.4* | 2.4
Cc1ccc(NC2=Nc3ccccc3CC2)cc1 | 0.1 | 0.7 | -3.1 | 4.2 | . | -2.6
COC(=O)C1=C(C)NC(=O)C1(NC(=O)c1ccc(F)cc1)C(F)(F)F (stereo not given) | . | 5.1 | . | . | . | .
COc1ccc(-c2nc(=S)c3ccc4ccccc4c3[nH]2)cc1 | -0.5 | -10.9 | -11.6 | 2.5 | -68.2* | 3.5
CC(Sc1ccc2ccccc2n1)C(=O)Nc1ccc(C(F)(F)F)cc1 (stereo not given) | . | -0.2 | . | . | . | .
O=C(CN1C(=O)C2CC=CCC2C1=O)Nc1nc(-c2ccc(F)cc2)cs1 (stereo not given) | 0.5 | -3.6 | -0.1 | 5.4 | -46.2* | 4.5
CCOc1ccc(C(=O)CC(NCc2cccs2)C(=O)O)cc1 (stereo not given) | 0.4 | -5.6 | -0.8 | -0.3 | -30.0* | 3.0
CCCCc1ccc(NC(=S)NCc2cccs2)cc1 | -0.1 | 0.0 | -0.4 | -3.4 | -32.1* | 7.5
COc1cc(C2C3=C(CCCC3=O)OC3=C2C(=O)CCC3)ccc1OCc1ccc(C(=O)O)cc1 | . | 2.8 | . | . | . | .
CCC(NC(=O)C1CC1)C12CC3CC(CC(C3)C1)C2 (stereo not given) | . | 4.8 | . | . | . | .
O=C(O)CN1C(=O)/C(=C\c2cccc(OCc3ccccc3)c2)SC1=S | 0.1 | ? | -10.9 | -0.5 | -1.6 | 2.4
Cc1cccc2cc(CN(CCCN(C)C)C(=S)NCCc3ccccc3)c(=O)[nH]c12 | 3.3 | -2.3 | -3.1 | 4.2 | 5.7 | 31.0*
CCOc1ccc(N(C)S(=O)(=O)c2ccc(C)c(C(=O)NCCc3ccc(OC)cc3)c2)cc1 | 0.6 | -0.4 | -5.2 | -11.7 | -20.7 | -0.1

Screening data from PubChem.
